Screens: PubChem, Broad Institute
Shh pathway inh – Sonic Hedgehog pathway inhibition. inhibition, % (test concentration not listed). Shh-LIGHT2 Gli-luciferase reporter, 30 h. 2.1% of 22,000 active;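 active means mean inhibition across valid replicates above about 65%, limit read from the data; inconclusive means mean under the limit, yet half or more replicates past it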;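 further: pathway switched on by Shh-conditioned medium diluted 1 in 25 in low serum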
NOMO-1 viab – STK33 inhibitor candidate reducing NOMO-1 cell viability | inhibition, % (concentration not given with the values) | NOMO-1 AML viability, CellTiter-Glo luminescence, 72 h | 7.5% of 37,000 active; in the data active means inhibition above about 80%; inconclusive means no clear call, values can overlap the other calls
MITF inhib – blocks MITF activity; 0.28% of 37,000 active; TRPM1 promoter luciferase, luminescence, 24 h; inhibition, % (concentration not given with the values); in the data active means inhibition above about 85%; inconclusive means no clear call, values can overlap the other calls; inactive means below about 68%;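 further: human melanocyte line stably carrying TRPM1 promoter luciferase reporter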
The depositor's hits bear a star. In the library only some 7.9% were active in any assay of this set; here they are far more common.

How did COc1ccc(S(=O)(=O)Nc2ccc3c(c2)CC(=O)N([C@H](C)CO)C[C@@H](C)[C@@H](CN(C)Cc2ccc(C(=O)Nc4ccccc4N)cc2)O3)cc1 do in these assays?
NOMO-1 viab: 91.8*; MITF inhib: -11.7

How did Cc1ccc(S(=O)(=O)Nc2ccc3c(c2)CC(=O)N([C@@H](C)CO)C[C@H](C)[C@@H](CN(C)C)O3)cc1 do in these assays?
Shh pathway inh: 16.8; NOMO-1 viab: 16.3; MITF inhib: 2.3

What do the screens show for `C[C@@H]1CN([C@H](C)CO)C(=O)Cc2cc(NC(=O)C3CCCCC3)ccc2O[C@@H]1CN(C)Cc1ccc(Oc2ccccc2)cc1`?
Shh pathway inh: 69.7*; NOMO-1 viab: 71.6; MITF inhib: 38.9

What do the screens show for `Cc1ccc(S(=O)(=O)N(C)C[C@H]2OCCCC[C@@H](C)Oc3ccc(NS(=O)(=O)c4ccccc4)cc3C(=O)N([C@H](C)CO)C[C@@H]2C)cc1`?
Shh pathway inh: 60.4; NOMO-1 viab: 36.2; MITF inhib: 29.4

Results for Cc1c(C)c(C)c(CN2C(=O)c3ccccc3C2=O)c(C)c1C ?
Shh pathway inh: 19.9; NOMO-1 viab: 18.4; MITF inhib: -6.3

What do the screens show for `Cc1noc(C)c1S(=O)(=O)Nc1cccc2c1O[C@@H](CN(C)S(=O)(=O)c1ccc(Cl)cc1)[C@@H](C)CN([C@H](C)CO)C2=O`?
Shh pathway inh: 67.3*; NOMO-1 viab: 14.9; MITF inhib: 7.5

Results for CC(C)OC(=O)Nc1cc(Cl)cc(Cl)c1 ?
Shh pathway inh: -4.2; NOMO-1 viab: 58.6; MITF inhib: -25.2

How did Cc1ccc(-n2c(SCC(=O)Nc3ccccc3-c3ccccc3)nc3ccccc3c2=O)cc1 do in these assays?
NOMO-1 viab: 44.4; MITF inhib: 9.9

How did S=c1nc(C23CC4CC(CC(C4)C2)C3)[nH][nH]1 do in these assays?
Shh pathway inh: 34.3; NOMO-1 viab: -0.5; MITF inhib: -9.2

How did COc1ccc(C2=NN(S(C)(=O)=O)C(c3ccccc3OC)C2)cc1 (stereo not given) do in these assays?
Shh pathway inh: -14.1; NOMO-1 viab: 65.1; MITF inhib: 12.4

Results for C[C@H]1CN([C@@H](C)CO)C(=O)Cc2cc(NC(=O)CCC(F)(F)F)ccc2O[C@H]1CN(C)S(=O)(=O)c1ccc(F)cc1 ?
Shh pathway inh: -6.4; NOMO-1 viab: 126.3*; MITF inhib: 31.8

What do the screens show for `O=C(COc1ccc(Cl)cc1)CC(=O)c1ccc(Cl)cc1`?
Shh pathway inh: 5.8; NOMO-1 viab: 109.9*; MITF inhib: -5.2

What do the screens show for `C[C@@H]1CN([C@@H](C)CO)C(=O)c2cc(NC(=O)CCCCCC(=O)Nc3ccccc3N)ccc2O[C@@H]1CN(C)C`?
NOMO-1 viab: inconclusive; MITF inhib: 1.0

Results for C[C@@H]1CN([C@H](C)CO)C(=O)Cc2cc(NC(=O)Cn3cnnn3)ccc2O[C@@H]1CN(C)Cc1ccc(C(=O)O)cc1 ?
Shh pathway inh: 25.6; NOMO-1 viab: 10.6; MITF inhib: -3.8

What do the screens show for `Cc1ccc(-c2nn(C)c(=O)c3ccccc23)cc1CNC(=O)CN1C(=O)c2ccccc2C1=O`?
NOMO-1 viab: 19.6; MITF inhib: -8.7

What do the screens show for `COc1ccc(-n2c(SCCCN3C(=O)c4cccc5cccc(c45)C3=O)nnc2-c2cccnc2)cc1`?
NOMO-1 viab: 33.5; MITF inhib: 24.7

How did C[C@H]1CN([C@@H](C)CO)C(=O)c2cccc(NC(=O)c3cnccn3)c2O[C@H]1CN(C)Cc1ccc(C(=O)Nc2ccccc2N)cc1 do in these assays?
NOMO-1 viab: 129.1*; MITF inhib: 28.2

Results for C[C@H](CO)N1C[C@H](C)[C@H](CN(C)C(=O)NC2CCCCC2)Oc2c(NC(=O)Nc3cccc4ccccc34)cccc2C1=O ?
Shh pathway inh: -45.8; NOMO-1 viab: 97.0*; MITF inhib: 49.3

How did C[C@@H]1CN([C@H](C)CO)C(=O)c2cccc(NC(=O)Nc3cccc4ccccc34)c2O[C@H]1CN(C)C(=O)NC1CCCCC1 do in these assays?
Shh pathway inh: 18.4; NOMO-1 viab: inconclusive; MITF inhib: 33.0

How did COc1cc(O)cc2c1C(=O)OC(C)C2 (stereo not given) do in these assays?
Shh pathway inh: -46.1; NOMO-1 viab: 10.4; MITF inhib: 5.5

How did C[C@H]1CN([C@@H](C)CO)C(=O)c2cccc(NC(=O)Nc3ccc4c(c3)OCO4)c2O[C@H]1CN(C)Cc1ccccc1 do in these assays?
Shh pathway inh: 9.0; NOMO-1 viab: 65.1; MITF inhib: -5.0

How did Cc1ccc(S(=O)(=O)N(C)C[C@@H]2Oc3ccc(NC(=O)Nc4ccc(C(F)(F)F)cc4)cc3C(=O)N([C@@H](C)CO)C[C@@H]2C)cc1 do in these assays?
NOMO-1 viab: 83.1*; MITF inhib: 15.0

How did Cc1ccc(OCCSCc2nc3ccccc3[nH]2)cc1 do in these assays?
NOMO-1 viab: 40.0; MITF inhib: 56.6

How did CS(=O)(=O)N(CC(=O)Nc1ccc(Cl)c(Cl)c1)c1cc(Cl)cc(Cl)c1 do in these assays?
NOMO-1 viab: 37.7; MITF inhib: 11.6

What do the screens show for `Cc1ccc(S(=O)(=O)Nc2ccc3c(c2)CC(=O)N([C@H](C)CO)C[C@@H](C)[C@@H](CN(C)Cc2ccc(C(=O)Nc4ccccc4N)cc2)O3)cc1`?
NOMO-1 viab: 107.4*; MITF inhib: 0.4

How did Cc1ccc(S(=O)(=O)Nc2ccc3c(c2)CC(=O)N([C@H](C)CO)C[C@H](C)[C@H](CN(C)Cc2ccc(-c4ccccc4)cc2)O3)cc1 do in these assays?
NOMO-1 viab: 83.9*; MITF inhib: -6.0

What do the screens show for `C[C@H]1CN([C@@H](C)CO)C(=O)c2cccc(NC(=O)Nc3ccc(F)cc3)c2O[C@@H]1CN(C)CC1CCCCC1`?
Shh pathway inh: 34.8; NOMO-1 viab: inconclusive; MITF inhib: -0.5

What do the screens show for `CNC(=O)CN(c1ccccc1)S(=O)(=O)c1ccc(F)cc1`?
NOMO-1 viab: 22.4; MITF inhib: -7.0

Results for Cc1cc(O)c2c(c1)C(=O)C13C(C2=O)C(=O)C2C(O)C1C1C(O)C3C(=O)C3C(=O)c4c(O)cc(C)cc4C(=O)C321 (stereo not given) ?
Shh pathway inh: -29.4; NOMO-1 viab: 109.7*; MITF inhib: 71.5

How did COc1ccc(C(C)C)cc1S(=O)(=O)n1cnc2cc(C)c(C)cc21 do in these assays?
NOMO-1 viab: 20.6; MITF inhib: 41.1

How did COc1ccc(OC)c(C2C(C(=O)Nc3ccccc3OC)=C(C)Nc3ncnn32)c1 (stereo not given) do in these assays?
NOMO-1 viab: -15.5; MITF inhib: -10.3

How did C[C@@H]1CN([C@H](C)CO)C(=O)c2cccc(N(C)C)c2O[C@H]1CN(C)Cc1ccc(Cl)c(Cl)c1 do in these assays?
Shh pathway inh: -51.8; NOMO-1 viab: 88.0*; MITF inhib: 4.8

What do the screens show for `C[C@H]1CN([C@@H](C)CO)C(=O)c2cc(NC(=O)Nc3ccc(C(F)(F)F)cc3)ccc2O[C@H]1CN(C)Cc1ccc(C(=O)O)cc1`?
NOMO-1 viab: 8.3; MITF inhib: -0.2

How did COc1ccc(NC(=O)N(C)C[C@H]2Oc3ccc(NS(=O)(=O)c4ccc(F)cc4)cc3CC(=O)N([C@@H](C)CO)C[C@H]2C)cc1 do in these assays?
Shh pathway inh: -2.9; NOMO-1 viab: 4.2; MITF inhib: -23.4

Results for CC(C)NC(=O)N(C)C[C@H]1Oc2c(NC(=O)C3CCCCC3)cccc2C(=O)N([C@@H](C)CO)C[C@@H]1C ?
Shh pathway inh: -0.6; NOMO-1 viab: 12.7; MITF inhib: -0.3
